PubChem BioAssay AID1159580 (chemical genetic matrix, 2015)
Several values for one entry are separate records, joined by “and”; a condition that tells them apart may be missing. Equal values may be shown once. Among all 5,500 compounds or so, about 2,000 (36%) were called active. Inconclusive results (about 18%) are left out. No stated cut-off is given here; in the data, active means normalized growth mostly below about 0.91 (no sharp cut-off); inconclusive means no clear call, values can overlap the other calls; inactive means mostly above about 0.92. This is one part of the list.

Test: chemical genetic growth profiling, strain panel (AID 1159580);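 further: tested at 20 µM; growth read once vehicle control cultures reached saturation at 30 °C; 1 = growth at the plate median or of vehicle wells; lower values mean less growth of the strain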
Details: S. cerevisiae deletion strains, growth OD

Measured: normalized growth

NC(=O)NO
inactive: locus YAL021C, strain ccr4, hits give low values 1.02 | locus YAL026C, strain drs2, hits give low values 1.03 | locus YAL030W, strain snc1, hits give low values 1 | locus YAL040C, strain CLN3, hits give low values 1.09 | locus YBL061C, strain skt5, hits give low values 1.04 | locus YBR009C, strain hhf1, hits give low values 1.01 | locus YBR021W, strain FUR4, hits give low values 1 | locus YBR023C, strain chs3, hits give low values 1.02 | locus YBR171W, strain sec66, hits give low values 1.02 | locus YBR229C, strain ROT2, hits give low values 0.999 | locus YBR231C, strain swc5, hits give low values 1.01 | locus YBR279W, strain paf1, hits give low values 1.03 | locus YCL011C, strain gbp2, hits give low values 1.02 | locus YCL016C, strain dcc1, hits give low values 1.02 | locus YCL029C, strain bik1, hits give low values 1 | locus YCL061C, strain MRC1, hits give low values 1.01 | locus YCL069W, strain vba3, hits give low values 1.02 | locus YCR088W, strain abp1, hits give low values 1.02 | locus YDL005C, strain med2, hits give low values 1.02 | locus YDL035C, strain GPR1, hits give low values 1.01 | locus YDL040C, strain nat1, hits give low values 1.04 | locus YDL074C, strain BRE1, hits give low values 1.01 | locus YDL101C, strain DUN1, hits give low values 1 | locus YDL134C, strain PPH21, hits give low values 1 | locus YDL185W, strain tfp1, hits give low values 0.994 | locus YDL192W, strain arf1, hits give low values 1.01 | locus YDR001C, strain nth1, hits give low values 1.01 | locus YDR069C, strain doa4, hits give low values 1.02 | locus YDR101C, strain arx1, hits give low values 0.996 | locus YDR137W, strain rgp1, hits give low values 1.04 | locus YDR159W, strain sac3, hits give low values 1.01 | locus YDR162C, strain NBP2, hits give low values 1.01 | locus YDR195W, strain ref2 0.962 | locus YDR297W, strain sur2, hits give low values 1.02 | locus YDR318W, strain mcm21, hits give low values 1 | locus YDR334W, strain swr1, hits give low values 1.01 | locus YDR335W, strain msn5, hits give low values 1.02 | locus YDR363W, strain ESC2, hits give low values 1.01 | locus YDR388W, hits give low values 0.998 | locus YDR392W, strain spt3, hits give low values 1.04 | locus YDR502C, strain sam2, hits give low values 0.989 | locus YEL003W, strain gim4, hits give low values 1.02 | locus YEL037C, strain rad23, hits give low values 1.01 | locus YEL061C, strain CIN8 (second series), hits give low values 1.02 | locus YEL061C, strain CIN8, hits give low values 1 | locus YER002W, strain NOP16, hits give low values 0.998 | locus YER015W, strain faa2, hits give low values 1.01 | locus YER016W, strain bim1, hits give low values 1.01 | locus YER110C, hits give low values 0.997 | locus YER111C, strain swi4, hits give low values 1.03 | locus YER155C, strain BEM2 (second series), hits give low values 1.01 | locus YER155C, strain BEM2, hits give low values 0.998 | locus YER167W, strain BCK2, hits give low values 1 | locus YFR010W, strain ubp6, hits give low values 1.01 | locus YGL078C, strain dbp3, hits give low values 0.999 | locus YGL086W, strain mad1, hits give low values 0.985 | locus YGL167C, strain pmr1, hits give low values 1.02 | locus YGL173C, strain kem1, hits give low values 1.02 | locus YGL227W, strain vid30, hits give low values 1.01 | locus YGL240W, strain doc1, hits give low values 0.983 | locus YGL248W, strain PDE1, hits give low values 1 | locus YGL253W, strain hxk2, hits give low values 1.03 | locus YGR078C, strain PAC10, hits give low values 1 | locus YGR135W, strain pre9, hits give low values 0.997 | locus YGR229C, strain SMI1, hits give low values 0.997 | locus YGR252W, strain gcn5, hits give low values 0.943 | locus YHR013C, strain ard1, hits give low values 1.02 | locus YHR027C, strain rpn1, hits give low values 1.02 | locus YHR030C, strain SLT2, hits give low values 0.989 and 0.962 | locus YHR079C, strain IRE1 (second series), hits give low values 1 | locus YHR079C, strain IRE1, hits give low values 0.981 | locus YHR094C, strain hxt1, hits give low values 0.997 | locus YHR129C, strain ARP1, hits give low values 1 | locus YHR142W, strain chs7, hits give low values 1.04 | locus YHR200W, strain rpn10, hits give low values 0.992 | locus YIL066C, strain RNR3, hits give low values 1.01 | locus YIL073C, strain SPO22, hits give low values 1.03 | locus YIL125W, strain kgd1, hits give low values 0.989 | locus YIR030C, strain dcg1, hits give low values 1.01 | locus YJL092W, strain hpr5, hits give low values 1.02 | locus YJL095W, strain BCK1 (second series), hits give low values 1 | locus YJL095W, strain BCK1, hits give low values 1.01 and 0.965 | locus YJL115W, strain asf1, hits give low values 1.01 | locus YJL129C, strain trk1, hits give low values 1.03 | locus YJL134W, strain LCB3, hits give low values 1 | locus YJL154C, strain vps35, hits give low values 1.03 | locus YJL164C, strain tpk1, hits give low values 1.01 | locus YJL166W, strain qcr8, hits give low values 1.03 | locus YJL168C, strain set2, hits give low values 1 | locus YJL187C, strain SWE1 (second series), hits give low values 1 | locus YJL187C, strain SWE1, hits give low values 1.03 | locus YJR043C, strain POL32, hits give low values 1
